Results reported in PubChem BioAssay (NCATS).
Inconclusive results are not listed. The source made the active and inactive calls. The call rests on the fitted dose curve; in most records, active means well fitted cell-killing curve with a large enough effect; inconclusive means small, poorly fitted or top-dose-only effect, or effect the other way; inactive means flat fitted curve, though single readings scatter.
On the % scale 0 is the no-effect control and ±100 the full control effect.

These molecules were tested on C33A (assay: Primary qHTS to identify gynecologic anti-cancer compounds using libraries of approved drugs and bioactive compounds (AID 1345084; further: nearly all actives have a fitted effect of over 55% in size)). Details: Gynecologic cancer cell panel viability, ATPlite luminescence, 48 h; series mostly up to 57.5 µM; activity change, negative = cytotoxicity: at the top concentration.
Procedure, shortened: (§1)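 Luminescence from the ATPlite ATP-monitoring reagent indicates viable cell number; lower signal means cytotoxicity. Cells received compound 16 h after seeding and were exposed for 48 h across five concentrations.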
`O=C(O)CCCOc1ccc(Cl)cc1Cl` was tested, and the “activity change, negative = cytotoxicity” value was 4.19% [at 116 µM] (inactive).
For `CCC1(CCC(C)C)C(=O)NC(=O)NC1=O`, the “activity change, negative = cytotoxicity” value was 7.75% [at 116 µM] (inactive).
For `Nc1ccc([N+](=O)[O-])cc1`, the “activity change, negative = cytotoxicity” value was 3.27% [at 116 µM] (inactive).
In the case of `CCOC(=O)Nc1ccc(NCc2ccc(F)cc2)cc1N`, the “activity change, negative = cytotoxicity” value is reported as 18.7% (inactive).
`COc1ccc(C(c2ccc(OC)cc2)C(Cl)(Cl)Cl)cc1` was tested, and the “activity change, negative = cytotoxicity” value was -15.8% [at 116 µM] (inactive).

The molecules below were run on CASKI in the same assay as above. Details: Gynecologic cancer cell panel viability, ATPlite luminescence, 48 h; series mostly up to 57.5 µM; activity change, negative = cytotoxicity: at the top concentration.
Procedure, shortened: as §1
With `O=C(O)CCCOc1ccc(Cl)cc1Cl` the “activity change, negative = cytotoxicity” value was -1.13% [at 116 µM] (inactive).
For `CCC1(CCC(C)C)C(=O)NC(=O)NC1=O`, the “activity change, negative = cytotoxicity” value was -0.637% [at 116 µM] (inactive).
In the case of `Nc1ccc([N+](=O)[O-])cc1`, the “activity change, negative = cytotoxicity” value is reported as -2.67% [at 116 µM] (inactive).
With `CCOC(=O)Nc1ccc(NCc2ccc(F)cc2)cc1N` the “activity change, negative = cytotoxicity” value was 21% (inactive).

These molecules were tested on Es-2 in the same assay as above. Details: Gynecologic cancer cell panel viability, ATPlite luminescence, 48 h; series mostly up to 57.5 µM; activity change, negative = cytotoxicity: at the top concentration.
Procedure, shortened: as §1
`O=C(O)CCCOc1ccc(Cl)cc1Cl` was tested, and the “activity change, negative = cytotoxicity” value was -10.2% [at 116 µM] (inactive).
`CCC1(CCC(C)C)C(=O)NC(=O)NC1=O` was tested, and the “activity change, negative = cytotoxicity” value was 1.5% [at 116 µM] (inactive).
With `CCOC(=O)Nc1ccc(NCc2ccc(F)cc2)cc1N` the “activity change, negative = cytotoxicity” value was 2.79% (inactive).
In the case of `COc1ccc(C(c2ccc(OC)cc2)C(Cl)(Cl)Cl)cc1`, the “activity change, negative = cytotoxicity” value is reported as -1.68% [at 116 µM] (inactive).
